Results reported in PubChem BioAssay.
Active and inactive are the calls of the source.

Legend:
[1] = binders of probe aFSTL3 on microarray, primary screen, stem cell growth factor project, biochemical, small-molecule microarray, fluorescence 635/667 (AID 1064); settings: higher = more signal;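 further: measures binding of the biotinylated anti-FSTL3 antibody to printed compounds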
[2] = binders from COS7 lysate, DM2A8 probe, primary screen, torsin A project, cell lysate, small-molecule microarray, fluorescence 635/667 (AID 1065); settings: higher = more signal, COS7 lysate expressing mutant human TOR1A
[3] = binders of probe aFGF2 on microarray, primary screen, stem cell growth factor project, biochemical, small-molecule microarray, fluorescence 635/667 (AID 1067); settings: higher = more signal;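 further: measures binding of biotinylated aFGF2 protein to printed compounds on slides; z-score merges feature fluorescence and signal-to-noise across triplicate slides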
[4] = binders of probe aFGF10 on microarray, primary screen, stem cell growth factor project, biochemical, small-molecule microarray, fluorescence 635/667 (AID 1071); settings: higher = more signal;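 further: score merges 667 nm spot intensity and signal to noise from triplicate slides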
[5] = molecular target: Neurogenic locus notch homolog protein 2 (Homo sapiens) (UniProt Q04721); experiment: Notch2 binders on small-molecule microarrays, primary screen, biochemical, small-molecule microarray, 635 nm fluorescence, stem cell growth factors (AID 1073); settings: Notch2 binding, higher = more signal
[6] = molecular target: Pro-neuregulin-1, membrane-bound isoform (Homo sapiens) (UniProt Q02297); experiment: NRG1 binders on small-molecule microarrays, primary screen, psychiatric disease protein project, biochemical, small-molecule microarray, fluorescence 635/667 (AID 1075); settings: NRG1 binding, 635 nm fluorescence, higher = more signal;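 further: score combines 667 nm spot fluorescence with signal to noise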
[7] = system: Neuregulin-1 EGF-like domain; experiment: binders of neuregulin-1 EGF-like domain, primary screen, biochemical, small-molecule microarray, 635 nm fluorescence (AID 1081); settings: small-molecule microarray binding, higher = more signal;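 further: binding of the protein to compounds printed on small-molecule microarray slides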
[8] = FRG1 promoter luciferase signal modulators, primary screen, FRG1 inhibition for FSHD, cell-based, C2C12 myotubes, firefly/Renilla luciferase, luminescence (AID 1084); settings: higher = more signal, called active from +8 up or from −8 down
[9] = binders of probe aFST on microarray, primary screen, stem cell growth factor project, biochemical, small-molecule microarray, fluorescence 635/667 (AID 1086); settings: higher = more signal;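 further: score merges 667 nm fluorescence with signal-to-noise of each printed compound spot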
[10] = binders of probe aHhip on microarray, primary screen, stem cell growth factor project, biochemical, small-molecule microarray, fluorescence 635/667 (AID 1087); settings: higher = more signal;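 further: score merges spot fluorescence at 667nm with spot signal to noise ratio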
[11] = system: PRMT1 (protein arginine N-methyltransferase 1); experiment: PRMT1 binders on small-molecule microarrays, primary screen, biochemical, small-molecule microarray, 635 nm fluorescence (AID 1088); settings: small-molecule microarray binding, higher = more signal;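 further: binding of Prmt1 protein to compounds spotted on small-molecule microarray slides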
[12] = yeast growth modulation, basal conditions, primary screen, YJM789 clinical isolate, OD600, 24 h (AID 1089);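 further: growth of clinical yeast isolate S. cerevisiae YJM 789 seeded 1000 cells per well; test concentration not given here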; settings: S. cerevisiae YJM789 growth, higher = more signal, called active from +8 up or from −8 down
[13] = fission yeast growth modulation, primary screen, strain 972, OD600, 24 h, no modulator (AID 1090);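 further: basal condition with compound alone and no growth modifier present; test concentration not given here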; settings: S. pombe 972 growth, higher = more signal, called active from +8 up or from −8 down
[14] = S. cerevisiae growth modulation with rapamycin, primary screen, strain BY4716, OD600, 96 h (AID 1091); settings: higher = more signal, called active from +8 up or from −8 down; further: test concentration not given here
[15] = molecular target: Torsin-1A-interacting protein 2 (Homo sapiens) (UniProt Q8NFQ8); experiment: LULL1 binders on small-molecule microarray, primary screen, cell lysate, human LULL1 lysate, 635/667 nm fluorescence (AID 1092); settings: hLULL1 lysate binding, 635 nm fluorescence, higher = more signal;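 further: probe is lysate of COS7 cells overexpressing human LULL1; score merges per-feature 667 nm fluorescence with signal-to-noise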
[16] = E. coli growth modulation, two-sided OD650, primary screen, E. coli filamentation project, strain DRC41, 24 h (AID 1093); settings: OD650, 24 h, higher = more signal, called active from +8 up or from −8 down;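 further: MC1000 strain lacking acrAB efflux and sulA so SOS filamentation is blocked; test concentration not given here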
[17] = small-molecule microarray binders of probe aLefty2, primary screen, biochemical, biotinylated probe, 635/667 nm fluorescence (AID 1094); settings: higher = more signal;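 further: score merges spot fluorescence near 667 nm with spot signal-to-noise ratio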
[18] = system: Noggin (protein binding on small-molecule microarray); experiment: Noggin binders on small-molecule microarray, primary screen, biochemical, 635/667 nm fluorescence (AID 1095); settings: 635 nm fluorescence, higher = more signal;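 further: score merges 667 nm feature fluorescence with signal to noise over triplicate slides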
[19] = molecular target: Neurogenic locus notch homolog protein 3 (Homo sapiens) (UniProt Q9UM47); experiment: NOTCH3 binders on small-molecule microarray, primary screen, biochemical, 635/667 nm fluorescence (AID 1096); settings: NOTCH3 binding, 635 nm fluorescence, higher = more signal
[20] = small-molecule microarray binders of probe aEGFR, primary screen, biochemical, biotinylated probe, 635/667 nm fluorescence (AID 1097); settings: higher = more signal;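 further: probe is a biotinylated anti-EGFR antibody binding compounds printed on slides; score combines fluorescence near 667 nm and signal to noise of each spot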

Neurogenic locus notch homolog protein 2 (Homo sapiens), sequence (Q04721 whole entry, looked up, canonical isoform): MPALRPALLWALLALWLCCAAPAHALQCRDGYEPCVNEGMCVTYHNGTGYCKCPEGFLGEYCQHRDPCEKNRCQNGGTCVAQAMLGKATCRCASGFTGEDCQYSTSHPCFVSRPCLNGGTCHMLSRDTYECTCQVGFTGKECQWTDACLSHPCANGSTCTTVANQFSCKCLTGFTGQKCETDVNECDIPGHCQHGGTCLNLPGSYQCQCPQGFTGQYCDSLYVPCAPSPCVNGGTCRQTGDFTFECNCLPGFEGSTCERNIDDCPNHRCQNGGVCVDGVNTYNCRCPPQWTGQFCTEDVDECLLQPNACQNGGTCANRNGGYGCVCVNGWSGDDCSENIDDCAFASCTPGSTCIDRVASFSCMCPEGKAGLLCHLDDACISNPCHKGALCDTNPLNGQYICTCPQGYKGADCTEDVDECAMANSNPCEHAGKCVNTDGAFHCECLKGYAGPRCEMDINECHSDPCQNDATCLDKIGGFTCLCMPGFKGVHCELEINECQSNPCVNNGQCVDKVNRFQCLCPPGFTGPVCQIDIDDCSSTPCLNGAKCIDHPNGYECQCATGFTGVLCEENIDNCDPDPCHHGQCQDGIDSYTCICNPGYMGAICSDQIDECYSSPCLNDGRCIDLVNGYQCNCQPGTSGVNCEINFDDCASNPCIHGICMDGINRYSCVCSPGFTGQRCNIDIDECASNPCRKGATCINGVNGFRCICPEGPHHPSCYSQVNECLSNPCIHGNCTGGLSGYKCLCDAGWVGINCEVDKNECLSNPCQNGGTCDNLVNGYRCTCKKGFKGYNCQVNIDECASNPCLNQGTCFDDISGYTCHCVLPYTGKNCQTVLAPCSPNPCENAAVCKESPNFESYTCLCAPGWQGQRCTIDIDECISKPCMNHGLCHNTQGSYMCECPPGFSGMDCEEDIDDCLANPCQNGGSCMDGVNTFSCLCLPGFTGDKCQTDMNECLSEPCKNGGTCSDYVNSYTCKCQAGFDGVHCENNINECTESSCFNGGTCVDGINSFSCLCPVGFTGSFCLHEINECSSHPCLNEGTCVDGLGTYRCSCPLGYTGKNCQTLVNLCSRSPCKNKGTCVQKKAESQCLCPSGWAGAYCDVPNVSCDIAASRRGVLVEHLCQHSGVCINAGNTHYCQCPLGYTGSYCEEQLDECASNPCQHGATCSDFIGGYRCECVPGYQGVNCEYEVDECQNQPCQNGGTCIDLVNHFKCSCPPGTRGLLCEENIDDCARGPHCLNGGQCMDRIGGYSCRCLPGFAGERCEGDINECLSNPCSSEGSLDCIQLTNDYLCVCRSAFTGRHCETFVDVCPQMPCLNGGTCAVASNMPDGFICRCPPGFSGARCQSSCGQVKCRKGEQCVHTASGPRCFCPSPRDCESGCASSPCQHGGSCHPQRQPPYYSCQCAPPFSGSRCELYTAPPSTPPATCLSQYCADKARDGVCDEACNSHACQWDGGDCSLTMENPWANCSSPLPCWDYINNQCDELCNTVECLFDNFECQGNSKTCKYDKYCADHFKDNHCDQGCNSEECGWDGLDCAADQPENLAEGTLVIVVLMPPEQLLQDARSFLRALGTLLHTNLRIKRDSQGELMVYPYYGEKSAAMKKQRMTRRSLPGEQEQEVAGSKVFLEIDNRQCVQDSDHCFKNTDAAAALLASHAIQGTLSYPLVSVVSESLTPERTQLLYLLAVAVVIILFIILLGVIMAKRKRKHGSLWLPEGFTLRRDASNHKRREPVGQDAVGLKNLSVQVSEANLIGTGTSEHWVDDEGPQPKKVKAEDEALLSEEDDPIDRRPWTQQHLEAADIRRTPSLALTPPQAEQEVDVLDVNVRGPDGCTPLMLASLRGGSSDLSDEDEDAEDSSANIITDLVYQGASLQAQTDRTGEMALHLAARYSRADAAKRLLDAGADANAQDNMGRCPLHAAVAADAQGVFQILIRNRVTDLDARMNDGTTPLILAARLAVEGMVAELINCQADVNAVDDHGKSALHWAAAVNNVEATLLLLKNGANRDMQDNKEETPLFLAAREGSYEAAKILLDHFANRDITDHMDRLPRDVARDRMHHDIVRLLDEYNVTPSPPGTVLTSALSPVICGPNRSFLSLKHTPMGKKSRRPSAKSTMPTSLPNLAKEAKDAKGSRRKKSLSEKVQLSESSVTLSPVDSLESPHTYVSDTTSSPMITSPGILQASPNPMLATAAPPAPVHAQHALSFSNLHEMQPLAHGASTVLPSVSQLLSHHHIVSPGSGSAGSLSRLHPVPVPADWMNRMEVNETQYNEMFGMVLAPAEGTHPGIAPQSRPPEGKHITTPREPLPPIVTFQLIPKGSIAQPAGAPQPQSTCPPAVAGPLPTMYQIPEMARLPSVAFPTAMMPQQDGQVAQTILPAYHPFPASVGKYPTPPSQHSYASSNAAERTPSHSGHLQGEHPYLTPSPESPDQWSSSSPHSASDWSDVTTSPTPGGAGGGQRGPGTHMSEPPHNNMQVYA
Neurogenic locus notch homolog protein 3 (Homo sapiens), sequence (Q9UM47 whole entry, looked up): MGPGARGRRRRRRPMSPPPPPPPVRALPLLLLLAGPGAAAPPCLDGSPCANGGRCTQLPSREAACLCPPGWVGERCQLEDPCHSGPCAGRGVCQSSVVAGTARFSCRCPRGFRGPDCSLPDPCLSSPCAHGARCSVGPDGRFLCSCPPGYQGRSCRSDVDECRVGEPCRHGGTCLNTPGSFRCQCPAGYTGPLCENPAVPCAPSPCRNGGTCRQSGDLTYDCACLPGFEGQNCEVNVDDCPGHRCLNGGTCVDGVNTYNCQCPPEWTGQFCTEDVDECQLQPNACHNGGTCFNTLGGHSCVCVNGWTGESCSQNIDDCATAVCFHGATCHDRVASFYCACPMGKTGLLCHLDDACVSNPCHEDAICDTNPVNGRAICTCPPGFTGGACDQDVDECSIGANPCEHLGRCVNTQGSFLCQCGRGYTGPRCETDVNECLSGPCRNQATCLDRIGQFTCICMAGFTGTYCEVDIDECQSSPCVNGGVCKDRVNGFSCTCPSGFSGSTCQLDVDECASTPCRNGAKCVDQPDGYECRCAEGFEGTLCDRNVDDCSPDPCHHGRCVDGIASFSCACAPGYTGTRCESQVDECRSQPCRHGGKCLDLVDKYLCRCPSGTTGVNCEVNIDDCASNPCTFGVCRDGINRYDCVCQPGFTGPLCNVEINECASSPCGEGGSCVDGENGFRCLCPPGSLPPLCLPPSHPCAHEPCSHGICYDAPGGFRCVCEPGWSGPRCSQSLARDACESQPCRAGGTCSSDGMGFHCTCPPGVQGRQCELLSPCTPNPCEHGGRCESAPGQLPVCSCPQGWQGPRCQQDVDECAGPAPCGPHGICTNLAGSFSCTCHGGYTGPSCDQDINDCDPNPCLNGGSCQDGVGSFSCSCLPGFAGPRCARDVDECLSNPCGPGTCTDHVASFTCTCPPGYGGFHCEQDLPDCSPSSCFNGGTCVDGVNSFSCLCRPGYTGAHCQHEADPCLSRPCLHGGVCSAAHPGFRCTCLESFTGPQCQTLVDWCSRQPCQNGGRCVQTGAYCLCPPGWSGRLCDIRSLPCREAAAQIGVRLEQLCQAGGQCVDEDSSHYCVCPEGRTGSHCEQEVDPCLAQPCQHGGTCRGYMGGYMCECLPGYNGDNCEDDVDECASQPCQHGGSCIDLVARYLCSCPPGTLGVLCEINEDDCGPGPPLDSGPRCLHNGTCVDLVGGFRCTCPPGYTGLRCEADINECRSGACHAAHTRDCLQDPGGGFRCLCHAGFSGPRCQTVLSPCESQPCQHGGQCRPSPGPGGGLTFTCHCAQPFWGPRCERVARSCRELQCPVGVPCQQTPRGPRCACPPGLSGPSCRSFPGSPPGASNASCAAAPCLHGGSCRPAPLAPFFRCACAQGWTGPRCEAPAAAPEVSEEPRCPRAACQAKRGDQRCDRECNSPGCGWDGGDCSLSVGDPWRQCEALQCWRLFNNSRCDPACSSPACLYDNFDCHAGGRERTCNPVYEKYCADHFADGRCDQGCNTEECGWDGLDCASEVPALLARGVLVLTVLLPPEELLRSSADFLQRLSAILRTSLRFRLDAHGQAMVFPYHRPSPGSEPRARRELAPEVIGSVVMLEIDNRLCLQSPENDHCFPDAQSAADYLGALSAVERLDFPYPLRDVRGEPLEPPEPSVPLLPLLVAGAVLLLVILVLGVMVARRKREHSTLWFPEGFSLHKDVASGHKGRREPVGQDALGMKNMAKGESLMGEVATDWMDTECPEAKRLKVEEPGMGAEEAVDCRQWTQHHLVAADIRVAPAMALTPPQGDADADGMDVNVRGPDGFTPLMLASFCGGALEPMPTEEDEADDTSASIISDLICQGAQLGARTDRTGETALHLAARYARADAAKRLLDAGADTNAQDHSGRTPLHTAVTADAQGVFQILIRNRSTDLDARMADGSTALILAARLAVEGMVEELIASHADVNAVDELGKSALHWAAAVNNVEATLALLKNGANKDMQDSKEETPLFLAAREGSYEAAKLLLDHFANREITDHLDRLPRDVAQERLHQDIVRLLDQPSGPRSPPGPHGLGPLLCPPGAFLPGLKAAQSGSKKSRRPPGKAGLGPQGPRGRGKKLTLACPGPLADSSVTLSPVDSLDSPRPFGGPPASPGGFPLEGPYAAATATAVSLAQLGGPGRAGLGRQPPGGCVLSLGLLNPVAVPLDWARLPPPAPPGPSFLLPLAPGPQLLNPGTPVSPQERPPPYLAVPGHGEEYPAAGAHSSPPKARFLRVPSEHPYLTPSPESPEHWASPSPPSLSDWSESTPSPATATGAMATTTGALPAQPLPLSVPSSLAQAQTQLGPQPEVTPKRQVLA

| SMILES | composite z-score [1] | composite z-score [2] | composite z-score [3] | composite z-score [4] | composite z-score [5] | composite z-score [6] | composite z-score [7] | z-score [8] | composite z-score [9] | composite z-score [10] | composite z-score [11] | z-score [12] | z-score [13] | z-score [14] | composite z-score [15] | z-score [16] | composite z-score [17] | composite z-score [18] | composite z-score [19] | composite z-score [20] |
| --- | --- | --- | --- | --- | --- | --- | --- | --- | --- | --- | --- | --- | --- | --- | --- | --- | --- | --- | --- | --- |
| N#Cc1ccc(C(O)C2C=CC3C(=O)N(c4ccccc4)C(=O)C3N2Nc2ccccc2F)cc1 (stereo not given) | -0.367 | 0.362 | 0.315 | 0.936 | 1.37 | 1.24 | -0.0077 | 0.372 (inactive) | 0.716 | -0.0994 | 0.713 | -0.413 (inactive) | 0.135 (inactive) | -0.851 (inactive) | 2.93 | 0.246 (inactive) | -0.113 | 0.339 | 0.972 | 0.0262 |
| C=CC1c2cc(O)c(OC)cc2CCN1Cc1cccc(OC(F)(F)F)c1 (stereo not given) | 0.335 | -0.145 | -0.103 | -0.605 | -0.137 | 1.59 | 1.1 | 0.385 (inactive) | -0.108 | -0.268 | 1.22 | -26 (active) | -20.2 (active) | -3.13 (inactive) | 3.88 | 0.148 (inactive) | -0.129 | -0.0799 | -0.344 | -0.125 |
| Cc1ccc(S[C@]2(C(=O)O)CC(=O)N(C(C)C)[C@@H]2c2ccc(CO)cc2)cc1 | 0.125 | 0.552 | -0.172 | -0.0563 | -0.445 | -0.226 | 0.751 | -0.175 (inactive) | -0.735 | -0.189 | 1.21 | -1.54 (inactive) | -0.916 (inactive) | -0.963 (inactive) | -0.634 | 1.66 (inactive) | -0.0719 | 0.306 | -0.229 | -0.134 |
| C=CCN1C(=O)[C@]2(O[C@H](CCO)[C@@H]([Si](C)(C)c3ccc(OC)cc3)[C@@H]2C)c2cc(N(C=O)c3ccccc3)ccc21 | 0.0147 | 0.109 | -0.0583 | 0.26 | 0.425 | 0.495 | 0.903 | -2.69 (inactive) | 0.359 | 0.0021 | 1.47 | 1.28 (inactive) | 0.859 (inactive) | 36.9 (active) | 1.19 | 1.03 (inactive) | -0.121 | -0.0888 | 0.649 | -0.0947 |
| CCOC(=O)[C@H]1C/C=C/C[C@H](C(=O)OCC)C(=O)O[C@H]2[C@@H](OC)O[C@H](CO)[C@@H](OC(=O)c3ccc(Br)cc3)[C@@H]2OC1=O | 0.0086 | 0.014 | -0.0459 | -0.0304 | -0.0686 | 0.132 | 0.517 | -0.0847 (inactive) | -0.0976 | 0.0566 | 0.419 | -0.436 (inactive) | -0.316 (inactive) | 2.17 (inactive) | 0.796 | -0.67 (inactive) | -0.0653 | 0.197 | 0.415 | -0.116 |
| COCCOC(=O)N1C(=O)[C@@]2(c3cc(C#CCCO)ccc31)[C@H](c1ccc(O)cc1)N1[C@H](c3ccccc3)[C@H](c3ccccc3)OC(=O)[C@H]1[C@@H]2C(=O)N1CCN(c2ncccn2)CC1 | -0.788 | 0.325 | 0.005 | 0.792 | 1.44 | 1.49 | 1.24 | -0.606 (inactive) | 0.437 | 0.783 | 1.53 | 0.356 (inactive) | 0.686 (inactive) | 1.6 (inactive) | 3.17 | 0.531 (inactive) | 0.837 | 1.58 | 1.01 | -0.283 |
